proKLK7 act: proKLK7 (human) activation, primary screen. P49862. activation, % at 7 µM. 370,000 tested, 0.9% active. purified proKLK7, EDANS-DABCYL substrate fluorescence; 100% is mature enzyme control, 0% vehicle;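 active = activation above the mean of all tested compounds plus 3 SD, computed per campaign excluding outliers beyond control limits, cut at about 13% in these data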
ADAM17 inh: inhibitors of human ADAM17; recombinant ADAM17, EDANS/DABCYL FRET peptide cleavage; AID 720648; inhibition, % at 6.95 µM; 370,000 tested, 0.83% active;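 active = inhibition above the mean of compounds lying between control limits plus 3 SD, set per campaign, cut at about 8.5% in these data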
ADAM10 inh: ADAM10 inhibition, QFRET primary screen; O14672; recombinant ADAM10, EDANS/DABCYL FRET peptide cleavage, 3 h; inhibition, % at 7 µM; 370,000 tested, 0.62% active; AID 720582;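 active = inhibition above a per-campaign cutoff equal to the mean of compounds falling between control-based bounds plus 3 SD, cut at about 20% in these data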
NR3A LBD binder: modulates the human NR3A ligand-binding domain. 340,000 tested, 2.5% active. NR3A LBD differential scanning fluorimetry, Tm shift; 0% = protein alone, 100% = glycine-bound protein. Tm shift relative to glycine control, % at 25 µM;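 active = melting temperature shift of at least 10% of the positive control shift, at one fixed dose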
AHR act: activators of human aryl hydrocarbon receptor | P35869 | AHR-responsive luciferase reporter cells, luminescence | activation, % at 5 µM | 320,000 tested, 2.5% active; in the data active = activation above about 47%
rCAG RNA binder: r(CAG) repeat RNA binding; TO-PRO-1 dye displacement fluorescence; inhibition, % at 3 µM; 370,000 tested, 1.3% active; AID 651821;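 active = inhibition above the plate cutoff, the mean of all test compounds on that plate plus 3 SD, cut at about 35% in these data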;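 note: higher means more dye released from RNA so lower well fluorescence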
Large screens that a line does not name were inactive. A selection: hits, their analogues and other compounds. The true share with any hit is near 7%.

CC(=O)c1ccc(NC(=O)c2ccc(COc3ccccc3[N+](=O)[O-])o2)cc1	NR3A LBD binder 13
O=C(COc1cccc2cccnc12)NNC(=S)Nc1ccccc1	none (no result: proKLK7 act, ADAM17 inh, ADAM10 inh, NR3A LBD binder, rCAG RNA binder)
Cc1ccc(Nc2ncnc(-n3cccc3)n2)cc1Cl	AHR act 57.9
CSc1cc(C)n(-c2ccccc2)c(=S)c1C(C)=O	NR3A LBD binder 12
Cc1c(C(=O)Nc2nc(-c3ccccn3)cs2)oc2ccccc12	AHR act 64 (no result: proKLK7 act, ADAM17 inh, ADAM10 inh, rCAG RNA binder)
Cc1ccc(Nc2nc(N)c([N+](=O)[O-])c(NCc3ccco3)n2)cc1C	AHR act 64
Cc1ccc(C(=O)Nc2cc(Cl)ccc2N2CCCCC2)s1	NR3A LBD binder 22
CCc1ccc2oc(-c3cc(N)ccc3Cl)nc2c1	AHR act 49.3
COc1ccccc1NC(=O)c1cc(Cl)ccc1NC(=O)c1ccco1	AHR act 63.3
COC(=O)[C@]12C[C@H](CC(=O)NCC3CCCCC3)C(=O)N(Cc3ccc(Cl)cc3Cl)C1=C[C@H](COCc1ccccc1)O[C@@H]2C	none (no result: NR3A LBD binder, AHR act)
CCCc1cc(=O)oc2cc3occ(C)c3cc12	AHR act 47
Cc1ccc(NS(=O)(=O)c2ccc(NC(=O)c3ccc(-c4ccccc4)cc3)cc2)c(C)c1	NR3A LBD binder 10
COc1cc(OC)cc(-c2nc(-c3ccccc3)no2)c1	none
Cc1ccc(CNC(=O)C2CCC(=O)N(C3CC3)C2)cc1 (stereo not drawn)	none
Cc1ccc2nc(C)cc(Nc3ccc4c(c3)OCCO4)c2c1	AHR act 69
CCCC(=NCC(=O)O)C1=C(O)C(C(=O)OC)C(C)(C)CC1=O (stereo not drawn)	NR3A LBD binder 25
O=C(O)c1ccc2c(c1)C(=O)N(CCc1c[nH]c3ccccc13)C2=O	none (no result: AHR act)
Cc1nc(NCCc2ccccc2)c2oc3ccccc3c2n1	AHR act 64
C=CCn1c(O)c(N=NC(=O)C(O)c2ccccc2)c2ccccc21 (stereo not drawn)	none
CCc1ccc(-c2cc(C(=O)N3N=C(C(F)F)CC3(O)C(F)F)c3ccccc3n2)cc1 (stereo not drawn)	NR3A LBD binder 22
CCn1c(SCC(=O)Nc2nc(C)c(C)s2)nc2cccnc21	AHR act 52
COc1cc2c(cc1NC(=O)COC(=O)c1ccccc1)oc1ccccc12	none (no result: proKLK7 act, ADAM17 inh, ADAM10 inh, NR3A LBD binder, rCAG RNA binder)
S=c1nc(C2CC2)n(-c2ccccc2)[nH]1	none
COc1ccc(C(=O)Nc2ccc(NC(=O)c3cccc(OC)c3)cn2)cc1	NR3A LBD binder 38
CCn1c(SCC(=O)c2ccc3ccccc3c2)nnc1-c1ccco1	AHR act 77.8
c1ccc(-c2nnc(-c3ccccn3)c(-c3ccccn3)n2)nc1	none
c1ccc2c(CN3CCCCC3)csc2c1	none
COc1ccccc1NC(=O)NC(=O)N(C(C)C)S(C)(=O)=O	AHR act 60
COc1cc(/C=N/NC(=O)c2cccc([N+](=O)[O-])c2)ccc1OCc1ccc(C)cc1	NR3A LBD binder 17
CCOC(=O)C1=NOC(C(C)=O)(C(=O)Nc2cc(C)cc(C)c2)C1 (stereo not drawn)	none (no result: NR3A LBD binder, AHR act)
CC(=O)c1ccc(NC(=O)c2ccc3nc(-c4ccco4)c(-c4ccco4)nc3c2)cc1	none (no result: proKLK7 act, ADAM17 inh, ADAM10 inh, rCAG RNA binder)
COC(=O)C1CN(Cc2ccc(Cl)cc2)CCS(=O)(=O)N1Cc1cn(Cc2ccccc2)nn1 (stereo not drawn)	none (no result: NR3A LBD binder, AHR act)
CCOC(=O)c1sc(Nc2ccc(Br)cc2)nc1C	NR3A LBD binder 13.9
O=C(Nc1ccc(Cl)c(Cl)c1)c1cccc(S(=O)(=O)NCc2cccnc2)c1	NR3A LBD binder 11
C=CCC[C@@H](CCCCC)OC(=O)/C=C/[C@H](O)[C@@H](O)C[C@@H](O)CC=C	none (no result: NR3A LBD binder, AHR act)
CCc1cccc(C)c1NC(=O)COC(=O)C1CCN(S(=O)(=O)c2ccccc2)CC1	none
O=C(NC1CCCCN(Cc2cccc(Cl)c2)C1=O)c1cccc([N+](=O)[O-])c1 (stereo not drawn)	none (no result: NR3A LBD binder, AHR act)

Bioassay records deposited in PubChem by several laboratories.
